Results published in article PMC4336329 (PLoS ONE, 2015).
Among all 310,000 compounds or so, about 14,000 (4.5%) showed an effect of 50% or more. Effects have a minus sign here. Shown is part of a subset that was picked to be rich in strong results.

Biological target: human ether-à-go-go-related gene (hERG) potassium channel (human, UniProt Q12809)
Test: primary screen, population patch clamp on CHO cells stably expressing hERG; higher = less effect of the substance
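Also: peak tail current of the secondary pulse compared with the same well before compound.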

Sequence of human ether-à-go-go-related gene (hERG) potassium channel (Q12809 whole entry, looked up): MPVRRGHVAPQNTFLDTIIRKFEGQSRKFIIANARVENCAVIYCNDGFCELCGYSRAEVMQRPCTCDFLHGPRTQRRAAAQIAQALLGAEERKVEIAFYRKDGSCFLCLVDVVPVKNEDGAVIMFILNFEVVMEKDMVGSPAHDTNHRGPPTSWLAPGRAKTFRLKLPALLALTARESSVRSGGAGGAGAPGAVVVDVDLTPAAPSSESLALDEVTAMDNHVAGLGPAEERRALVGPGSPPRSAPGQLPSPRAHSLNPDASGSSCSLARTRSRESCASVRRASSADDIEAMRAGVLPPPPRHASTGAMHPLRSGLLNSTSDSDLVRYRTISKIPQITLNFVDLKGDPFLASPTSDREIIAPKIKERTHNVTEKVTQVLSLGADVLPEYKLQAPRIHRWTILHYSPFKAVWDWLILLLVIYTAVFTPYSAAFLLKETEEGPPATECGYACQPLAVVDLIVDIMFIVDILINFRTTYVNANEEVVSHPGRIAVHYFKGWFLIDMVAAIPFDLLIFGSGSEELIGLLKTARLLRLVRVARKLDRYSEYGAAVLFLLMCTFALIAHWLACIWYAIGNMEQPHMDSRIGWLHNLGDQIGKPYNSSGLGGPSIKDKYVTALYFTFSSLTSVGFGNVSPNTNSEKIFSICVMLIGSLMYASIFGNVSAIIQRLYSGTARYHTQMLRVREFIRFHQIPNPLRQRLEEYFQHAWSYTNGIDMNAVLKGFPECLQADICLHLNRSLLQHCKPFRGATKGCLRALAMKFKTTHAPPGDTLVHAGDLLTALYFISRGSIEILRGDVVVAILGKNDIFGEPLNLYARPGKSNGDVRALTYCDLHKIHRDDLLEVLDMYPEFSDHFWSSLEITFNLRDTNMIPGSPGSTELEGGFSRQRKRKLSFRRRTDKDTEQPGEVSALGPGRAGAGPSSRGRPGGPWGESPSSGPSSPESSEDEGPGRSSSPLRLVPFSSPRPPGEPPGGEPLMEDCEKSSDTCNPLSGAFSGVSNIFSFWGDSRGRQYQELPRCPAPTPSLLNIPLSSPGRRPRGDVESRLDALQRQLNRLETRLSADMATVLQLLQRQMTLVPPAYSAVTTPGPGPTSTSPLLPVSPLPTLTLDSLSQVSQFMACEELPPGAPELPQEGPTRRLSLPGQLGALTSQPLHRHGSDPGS

| SMILES | hERG current change (%, negative = inhibition) at 10uM [%] |
| --- | --- |
| CCOc1ccccc1NC(=O)CCCCCN1C(=O)[C@@H]2Cc3ccccc3CN2C1=O | -42.6 |
| CCCC12CN3CC(C)(CN(C1)C3c1ccc([N+](=O)[O-])o1)C2=O (stereo not shown) | -19.6 |
| Cc1cccc(NC(=O)C(=O)C2C(=O)Nc3ccccc32)c1 (stereo not shown) | 4.05 |
| CC1(C)COC(Nc2ccc(Cl)cc2)=N1 | -35.8 |
| O=C(CCN1N=C(c2ccccc2)CCC1=O)NCCCN1CCOCC1 | 21.2 |
| Cc1ccc2nc(C(C)O)[nH]c2c1 (stereo not shown) | 17.3 |
| COc1cccc2cc(C(=O)NCc3ccc(Cl)cc3)c(=O)oc12 | 14.4 |
| CC(C)CCNC(=O)NC(=O)CSc1nnc2ccccn12 | 15.6 |
| CCO[C@H]1OC(C(=O)Nc2ccccc2)=C[C@@H](c2cn(C(C)=O)c3ccccc23)[C@@H]1CCCO | -62.5 |
| COc1ccc(S(=O)(=O)NCC(c2ccc(C)cc2)N2CCN(C)CC2)cc1OC (stereo not shown) | -25.6 |
| COc1cc(C(=O)N2CCN(c3ccccc3F)CC2)ccc1OCC(=O)N1CCOCC1 | -60.9 |
| CCN1CCN(c2ccc(S(=O)(=O)N3CCCCC3)cc2NC(=O)c2cccc(C)c2[N+](=O)[O-])CC1 | -28.8 |
| Cc1ccc(Nc2cc(C)nc(NCc3ccccc3)n2)cc1 | -5.08 |
| CCOC(=O)CCC(=O)N1CCOCCOCCN(C(=O)CCC(=O)OCC)CCOCC1 | -7.63 |
| C/C(=N\Nc1ccccn1)c1ccc(OC(F)F)cc1 | -71.3 |
| CCOc1cc(CNCCc2cccc(F)c2)ccc1OC.O=C(O)C(=O)O | -43.8 |
| Cn1c(=O)c2ncn(CC(=O)Nc3nc(-c4ccc(Cl)cc4)cs3)c2n(C)c1=O | 12.1 |
| COCCCn1c(=O)/c(=C\c2ccccc2OC(F)F)s/c1=C(/C#N)C(=O)NCCOC | -11.5 |
| CCOc1ccccc1N1CCN(C(=O)CCCN2C(=O)c3cccc4cccc(c34)C2=O)CC1 | -8.72 |
| COc1ccc(S(=O)(=O)NCC2CCCN(CC(C)(C)C)C2)cc1 (stereo not shown) | 14.9 |

| SMILES | hERG current change (%, negative = inhibition) at 10uM [%] |
| --- | --- |
| Cc1ccc(C)c(N/C(N)=N/c2nc(C)cc(C)n2)c1 | -34.2 |
| COc1cccc(N2CCN(C(=O)c3ccc(CS(=O)Cc4ccc(C)cc4)o3)CC2)c1 (stereo not shown) | -11.4 |
| COc1ccc(OC)c(S(=O)(=O)Nc2cccc(-c3ccc4nncn4n3)c2)c1 | 18.7 |
| CC(Nc1nc(N2CCN(S(C)(=O)=O)CC2)nc2ccccc12)c1ccccc1 (stereo not shown) | -60.9 |
| c1ccc2c(c1)Sc1ccccc1N2CC1CN2CCC1CC2 (stereo not shown) | -53.1 |
| Cc1ccc2c(Cl)cc(Cl)c(OCc3c(C)noc3C)c2n1 | 8.92 |
| CCOc1ccc2nc(N3CCC(C(=O)NCCCN4CCOCC4)CC3)sc2c1 | -17.7 |
| CCC(Oc1ccccc1)C(=O)Nc1ccc(C)c(S(=O)(=O)N2CCOCC2)c1 (stereo not shown) | -18 |
| COc1ccc(C)c2sc(N(CCCN(C)C)C(=O)c3ccc(S(=O)(=O)N4CCc5ccccc5C4)cc3)nc12.Cl | 9.73 |
| Cl.Clc1ccc(-c2ccc(CNCc3ccccn3)o2)cc1 | -52.4 |
| CC(=O)N1c2ccc(S(=O)(=O)N3CCC(C(=O)NC4CCC(C)CC4)CC3)cc2CC1C (stereo not shown) | 17.3 |
| Cc1cccc(OCC(=O)N2CCN(Cc3ccc([N+](=O)[O-])cc3)CC2)c1.O=C(O)C(=O)O | -73 |
| COc1cc(/C=N/N(C)C2=NS(=O)(=O)c3ccccc32)cc(OC)c1OC | 7.82 |
| COC(=O)c1ccccc1S(=O)(=O)N1CCC(C(=O)OC(C)C(=O)Nc2ccccc2OC)CC1 (stereo not shown) | -51.3 |
| O=C(c1cc2ccccc2o1)N1CCCCCC1 | -5.92 |
| COc1ccc(CCNC(=O)C(=O)c2c(C)[nH]c3ccccc23)cc1 | 6.09 |
| CC(=O)Nc1ccc2nc(CN3CCN(CC=C(C)C)C(CCO)C3)ccc2c1 (stereo not shown) | 11.5 |
| CN(C1CCCCC1)S(=O)(=O)c1ccc2c(c1)c(=O)c(C(=O)NCCN1CCCC1)cn2C | -27.7 |
| Cc1ccc(C(=O)N2CCN(c3ncnc4c3cnn4-c3ccccc3)CC2)cc1 | -0.928 |
| CCc1nc2ccc(C(=O)N3CCN(c4ccc(Cl)cc4)CC3)cc2nc1CC | -6.46 |

| SMILES | hERG current change (%, negative = inhibition) at 10uM [%] |
| --- | --- |
| CCc1cc(C(=O)N2CCCC(CNC(=O)c3ccc(-c4ccccc4)cc3)C2)no1 (stereo not shown) | -58.1 |
| CC1CCN(C(=O)N2c3ccccc3Sc3ccccc32)CC1 | -5.69 |
| O=C(CCC(=O)N1CCSc2ccccc21)Nc1ccc(F)cc1 | -4.12 |
| CCC(C)N1C(=O)C2C(C(=O)Nc3cccc(OC)c3)C3C=CC2(O3)C1C(=O)NC1CCCCC1C (stereo not shown) | -6.83 |
| COc1ccc(OC)c(/C=N/N(CCC#N)C2=NS(=O)(=O)c3ccccc32)c1 | 6.86 |
| COCc1nc(-c2ccc(-c3ccccc3)nc2OC)no1 | -2.5 |
| CCN(CC)CCCOC(=O)C(c1ccccc1)c1ccccc1.Cl | -56.5 |
| CC(=O)N1CCN(C(=O)c2cccc(S(=O)(=O)N3CCN(c4ccc(F)cc4)CC3)c2)CC1 | -20.1 |
| COc1ccc(C(OCC(O)CN(C)C2CCCCC2)c2ccc(OC)cc2)cc1 (stereo not shown) | -69.8 |
| O=C1CSC(=S)N1c1ccc(Cl)c(Cl)c1 | 20.7 |
| COc1ccccc1CC(=O)Nc1ccc(C(=O)N2CCCCC2)cc1 | 2.21 |
| CCOC(=O)c1cnc(SCC(=O)Nc2ccccc2C(=O)OC)nc1N | -13.1 |
| NS(=O)(=O)c1cccnc1Nc1cccc(Cl)c1Cl | -3.35 |
| CCc1ccc(NC(=O)CN2CCCN(S(=O)(=O)c3ccc(F)cc3)CC2)cc1 | -63.9 |
| Cc1nc2ccc(C(=O)Nc3ccccc3Cl)cc2s1 | 10.5 |
| CC(=O)c1c(CC(=O)O)[nH]n(-c2nc3ccccc3s2)c1=O | 3.17 |
| CCOC(=O)c1sc2nc(CSc3ccccc3)nc(NCCN(C)C)c2c1C | -17.4 |
| O=C(CN1CCOCC1)Nc1ccc2c(c1)OCCO2.O=C(O)C(=O)O | 15 |
